MITF inh: human MITF inhibition, primary screen; AID 1259374; hit rate 0.91% among 650,000; inhibition, % at 2.6 µM; AlphaScreen MITF homodimerization, bead proximity signal; O75030; in the data active means inhibition above about 50%
GPR151 ag: activators of human GPR151. hit rate 1% among 650,000. AID 1508602. PathHunter beta-arrestin GPR151 cells, luminescence. Q8TDV0. activation, % at 11.2 µM; in the data active means activation above about 4.9%
Target sequence (Q8TDV0 whole entry, looked up): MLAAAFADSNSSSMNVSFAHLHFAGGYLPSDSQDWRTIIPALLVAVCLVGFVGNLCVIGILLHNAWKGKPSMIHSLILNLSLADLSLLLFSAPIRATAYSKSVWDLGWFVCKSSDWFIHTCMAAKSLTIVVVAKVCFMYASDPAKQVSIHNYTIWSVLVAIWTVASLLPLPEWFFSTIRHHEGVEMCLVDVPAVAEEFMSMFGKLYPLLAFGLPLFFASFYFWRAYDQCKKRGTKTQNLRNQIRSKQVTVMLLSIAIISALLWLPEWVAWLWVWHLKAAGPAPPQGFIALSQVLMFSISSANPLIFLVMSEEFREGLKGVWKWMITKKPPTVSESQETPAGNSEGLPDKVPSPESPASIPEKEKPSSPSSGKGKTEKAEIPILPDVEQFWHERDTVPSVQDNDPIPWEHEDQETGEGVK
FBW7 act: activators of human E3 ligase FBW7; hit rate 0.13% among 650,000; Q969H0; AlphaScreen FBW7–phospho-cyclin E peptide binding, activator screen; normalized activity (activation), % at 26.1 µM; AID 1259310; in the data active means normalized activity above about 1.9%;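 further: purified mutant Fbw7 with reduced substrate affinity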
TEAD-YAP inh: TEAD-YAP interaction inhibition; HEK-TIYL cells, TEAD-Gal4/YAP UAS-luciferase luminescence; inhibition, % at 9.12 µM; hit rate 1.4% among 640,000; in the data active means inhibition above about 32%
MITF confirm: human MITF inhibition, confirmation; AID 1259372; AlphaScreen MITF homodimerization, biotin/His-MITF beads; hit rate 16% among 4,700; shares compounds with MITF inh; inhibition, % at 2.6 µM;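 active means inhibition above a cutoff derived from the DMSO control wells, cut at about 28% in these data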;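 further: inhibitors lower the bead chemiluminescence by keeping MITF from dimerizing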
AS interf DR: optically interferes with AlphaScreen signal in dose response; shares compounds with MITF inh; AlphaScreen optical interference counterscreen, cell-free; hit rate 6% among 480; IC50, µM; call rule not given here
AS interf ctr: counter-screen: compounds optically interfering with AlphaScreen; shares compounds with MITF inh; LysRS AlphaScreen counterscreen, signal interference, triplicate; inhibition, % at 2.6 µM; hit rate 7.6% among 4,700; AID 1259376;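 active means inhibition above a cutoff derived from the DMSO control wells, cut at about 30% in these data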
Hits are given with their value; ! = not confirmed by another sample. A selection: hits, their analogues and other compounds. The true share with any hit is near 3.5%.

CC(Sc1nnc(-c2ccc([N+](=O)[O-])cc2)o1)C(N)=O (stereo not given) was read as MITF inh 68.7, GPR151 ag inactive, FBW7 act inactive, TEAD-YAP inh inactive, MITF confirm inactive and AS interf ctr inactive.
`Cc1ccc(C)c(OCC(=O)N/N=C\c2ccccc2F)c1` gave MITF inh inactive, GPR151 ag inactive, FBW7 act inactive and TEAD-YAP inh inactive.
CCOC(=O)c1cnc2cc(C(F)(F)F)ccc2c1N1CCN(c2ccccc2OC)CC1 was read as MITF inh inactive, GPR151 ag inactive, FBW7 act inactive and TEAD-YAP inh inactive.
Cc1ccc(CN2CCN(Cc3ccccn3)CC2)cc1 was read as MITF inh 67.8, GPR151 ag inactive, FBW7 act inactive, TEAD-YAP inh inactive, MITF confirm inactive and AS interf ctr inactive.
For CNCC(O)Cn1ccc2ccccc21 (stereo not given) the results were MITF inh inactive, GPR151 ag inactive, FBW7 act inactive and TEAD-YAP inh inactive.
For Cc1ccc(/C=C/S(=O)(=O)NCC(=O)OCC(=O)c2ccc[nH]2)cc1 the results were MITF inh inactive, GPR151 ag inactive, FBW7 act inactive and TEAD-YAP inh inactive.
`CCN1CCN(C(=O)C2CCN(Cc3ccc(Cl)c(Cl)c3)CC2)CC1` gave MITF inh 63.4, GPR151 ag inactive, FBW7 act inactive, TEAD-YAP inh inactive, MITF confirm inactive and AS interf ctr inactive.
Screening O=C(CSc1nnc(-c2ccco2)c(-c2ccco2)n1)Nc1cccc(C(=O)O)c1 returned MITF inh inactive, GPR151 ag inactive, FBW7 act inactive and TEAD-YAP inh inactive.
For O=C(CSc1nnnn1-c1ccccc1)c1ccc(Br)cc1 the results were MITF inh inactive, GPR151 ag inactive, FBW7 act inactive and TEAD-YAP inh inactive.
Screening Cc1cc(C)cc(NC(=O)COC(=O)c2ccccn2)c1 returned MITF inh inactive, GPR151 ag inactive, FBW7 act inactive and TEAD-YAP inh inactive.
For CCC1(CC)NC(=O)N(CC(=O)OCC(=O)Nc2ccccc2[N+](=O)[O-])C1=O the results were MITF inh inactive, GPR151 ag inactive, FBW7 act inactive and TEAD-YAP inh inactive.
For C[C@H]1NC(=O)[C@H]2CN(C(=O)NC3CCCCC3)CCN2C1=O the results were MITF inh 74.6, GPR151 ag inactive, FBW7 act inactive, TEAD-YAP inh inactive, MITF confirm 74.4, AS interf DR inactive and AS interf ctr inactive.
COc1ccccc1CN1CCN(C2CCC(c3ccccc3)CC2)CC1 (stereo not given) was read as MITF inh 71.3, GPR151 ag inactive, FBW7 act inactive, TEAD-YAP inh inactive, MITF confirm inactive and AS interf ctr inactive.
Clc1ccc(-c2cnn3c(NCCc4ccccn4)ccnc23)cc1 was read as MITF inh inactive, GPR151 ag inactive, FBW7 act inactive and TEAD-YAP inh inactive.
N#Cc1ccccc1/C=C/C(=O)NCCO was read as MITF inh inactive, GPR151 ag inactive, FBW7 act inactive and TEAD-YAP inh inactive.
Screening COc1oc(-c2ccc(F)cc2)nc1C(F)(F)F returned MITF inh 54, GPR151 ag inactive, FBW7 act inactive, TEAD-YAP inh inactive, MITF confirm inactive and AS interf ctr inactive.
For CCOC(=O)c1ccc(N(Cc2ccccc2)S(C)(=O)=O)cc1 the results were MITF inh inactive, GPR151 ag inactive, FBW7 act inactive and TEAD-YAP inh inactive.
For Cc1ccccc1CN1CCN(C2C3CC4CC(C3)CC2C4)CC1 (stereo not given) the results were MITF inh 74, GPR151 ag inactive, FBW7 act inactive, TEAD-YAP inh inactive, MITF confirm inactive and AS interf ctr inactive.
For Cc1cc(C)c(C)c(OCCN2CC(C)OC(C)C2)c1 (stereo not given) the results were MITF inh 71, GPR151 ag inactive, FBW7 act inactive, TEAD-YAP inh inactive, MITF confirm inactive and AS interf ctr inactive.
CCCS(=O)(=O)N1CCN(Cc2ccncc2)CC1 was read as MITF inh 62, GPR151 ag inactive, FBW7 act inactive, TEAD-YAP inh inactive, MITF confirm inactive and AS interf ctr inactive.
Cc1cc(C(C)(C)C)ccc1OCCn1ccnc1 was read as MITF inh 70, GPR151 ag inactive, FBW7 act inactive, TEAD-YAP inh inactive, MITF confirm inactive and AS interf ctr inactive.
`CNC(=S)NNC(=O)c1ccc(O)cc1` gave MITF inh inactive, GPR151 ag inactive, FBW7 act inactive and TEAD-YAP inh inactive.
CN(CCc1ccccn1)C(=O)c1cccc(F)c1 was read as MITF inh 105.1, GPR151 ag inactive, FBW7 act inactive, TEAD-YAP inh inactive, MITF confirm inactive and AS interf ctr inactive.
For CCOC(=O)c1[nH]c(C)c(C(=O)Nc2ccccc2F)c1C the results were MITF inh inactive, GPR151 ag inactive, FBW7 act inactive and TEAD-YAP inh inactive.
`COc1ccccc1CN1CCN(C/C=C/c2ccccc2)CC1` gave MITF inh 68.8, GPR151 ag inactive, FBW7 act inactive, TEAD-YAP inh inactive, MITF confirm inactive and AS interf ctr inactive.
For Cc1ccc(CSc2nnc(-c3ccncc3)n2CCCN(C)C)cc1 the results were MITF inh 72, GPR151 ag inactive, FBW7 act inactive, TEAD-YAP inh inactive, MITF confirm inactive and AS interf ctr inactive.
`CCC(=O)NC(c1ccc(C(C)C)cc1)c1cc([N+](=O)[O-])c2cccnc2c1O` (stereo not given) gave MITF inh inactive, GPR151 ag inactive, FBW7 act inactive and TEAD-YAP inh inactive.
Screening Cc1ccc(CCC(=O)Nc2ccc(-c3cn4c5c(nnc4n3)CCCC5)cc2)o1 returned MITF inh 56, GPR151 ag inactive, FBW7 act inactive, TEAD-YAP inh inactive, MITF confirm 66, AS interf DR inactive and AS interf ctr inactive.
COc1ccc(-c2c(NC(=O)CN3CCCC(C)C3)oc3ccccc3c2=O)cc1OC (stereo not given) was read as MITF inh 91, GPR151 ag inactive, FBW7 act inactive, TEAD-YAP inh inactive, MITF confirm inactive and AS interf ctr inactive.
CC(=O)Nc1ccc(NC(=O)CSc2nc3ccccc3c(=O)n2C)cc1 was read as MITF inh inactive, GPR151 ag inactive, FBW7 act inactive and TEAD-YAP inh inactive.
`COc1cc(CNC2CCCCC2)cc(OC)c1` gave MITF inh 52, GPR151 ag inactive, FBW7 act inactive, TEAD-YAP inh inactive, MITF confirm inactive and AS interf ctr inactive.
`O=C(NNC(=O)c1ccccc1O)c1cccnc1` gave MITF inh inactive, GPR151 ag inactive, FBW7 act inactive and TEAD-YAP inh inactive.
`CNC(=O)c1ccc(-c2ccccc2OC)nc1N1CCOCC1` gave MITF inh inactive, GPR151 ag inactive, FBW7 act inactive and TEAD-YAP inh inactive.
